DAT uptake mod = human DAT dopamine uptake with cocaine, either direction | Q01959 | LLC-PK1 hDAT cells, [14C]-dopamine uptake with cocaine IC80; actives deviate in either direction | B-score at 10 µM | actives 1.3% (n = 110,000) | AID 449768;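 active = Z score or B-score, a plate-position-corrected score, falls beyond the plate's 99.7% confidence bounds, in either direction; inactive = both scores lie inside the 99.7% bounds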;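 also: scored against the spread of the other compound wells on the same plate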
PostGolgi yeast = growth inhibition of a yeast mutant, post-Golgi transport screen; post-Golgi transport phenotypic cell assay; inhibition, % at 10 µM; actives 0.9% (n = 98,000);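 also: yeast cells grown in 1536-well plates; yeast grown about 18 h at 30C before absorbance read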
PostGolgi ctrl = inhibits growth of the yeast control strain; efflux-deficient yeast background strain, growth absorbance A615, 16 h; inhibition, % at 10 µM; actives 5% (n = 98,000); AID 738
Cav32 inh = human Cav3.2 channel inhibition, primary screen; O95180; Cav3.2-expressing cells, Fluo-4 calcium fluorescence FDSS; hits give low values; AID 449739; actives 4% (n = 100,000); B-score at 10 µM;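 active = single-dose well whose peak fluorescence ratio is a statistical outlier from its plate by either plate-standardised score or position-corrected B-score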
PLAP act = activates human placental alkaline phosphatase | P05187 | purified PLAP enzyme, luminescent substrate read-out; hits give high values | activation fold at 20 µM | actives 1.2% (n = 96,000) | AID 696; in the data active = activation fold above about 2
Active calls of the source: *; / = no result given. The list is not random: actives were taken first. Their share in the collection is about 9.6%. Rule as the data show it, unless noted: active = inhibition above about 30%; inactive = the rest.

SMILES	DAT uptake mod	PostGolgi yeast	PostGolgi ctrl	Cav32 inh	PLAP act
Clc1cccc(CSc2nnc(-c3ccccn3)n2Cc2ccco2)c1	0.881	0.2	19.6	-7.57*	1.6
CCN(CC)S(=O)(=O)c1cccc(NC(=O)Nc2cccc(C(F)(F)F)c2)c1	1.33	1.4	16.7	-5.84*	0.9
CCOC(=O)c1ccccc1NC1c2ccccc2C(=O)N1c1ccc(C)cn1 (stereo not given)	1.92	-5.5	47.7*	-1.21	1.3
Cc1cc(C)c2c(c1)/C(=C/C(=O)c1ccc(Br)s1)C(=O)N2	-0.342	103.0*	70.8*	0.0133	0.8
O=C1C2C3C=CC(C3)C2C(=O)N1c1ccc(Cc2ccncc2)cc1 (stereo not given)	-1.03	5.5	-1.5	-0.0269	0.9
COc1cc(F)c(C(=O)NC(C)(C)CO)cc1OC	-0.813	/	/	0.889	/
O=C(OC(C(=O)NC1CCCC1)c1ccccn1)c1cccs1 (stereo not given)	0.982	-5.0	-2.4	0.564	1
N#Cc1c(N)nc(SCC(=O)C23CC4CC(CC(C4)C2)C3)c(C#N)c1-c1ccc(Cl)cc1	0.717	-5.5	-0.3	0.734	0.9
CCOC(=O)C(C)N1N=C(/C=C/c2ccc(OC)cc2)CCC1=O (stereo not given)	-0.232	8.2	29.9	0.262	1.3
Cc1ccc(OCC(=O)N2N=C(C(F)(F)F)CC2(O)C(C)(C)C)cc1C (stereo not given)	1.24	-4.3	33.2*	-7.34*	1.3
CC1CCN(c2nc(-c3ccccc3O)nc3ccccc23)CC1	-0.00856	-0.3	6.5	-1.1	1
CCCCC1(Cc2ccc(OC)c([N+](=O)[O-])c2)C(=O)N(c2ccccc2)N(c2ccccc2)C1=O	-0.327	-3.5	14.3	-3.64*	1.3
Brc1ccc2nc(CSc3ncn[nH]3)cn2c1	0.587	-1.2	26.1	-0.116	2.8*
O=[N+]([O-])c1ccc(Oc2ccc(F)cc2)c2ccncc12	-0.621	16.1	30.0	-1.04	0.7
Cc1cc(C)nc(NS(=O)(=O)c2ccc(NC(=O)CCCN3C(=O)c4ccccc4C3=O)cc2)n1	-0.827	/	/	-0.969	1.4
COCCn1c(SCC(=O)Nc2cc(C)cc(C)c2)nnc1C(C)C	-0.00187	-3.8	30.0*	0.043	1.4
Cc1ccc2c(c1)-c1cc(C)nn1C(c1sccc1C)N2 (stereo not given)	-0.0857	-1.4	30.2*	-0.0865	1.5
COCCC(=O)NC12CC3CC(CC(C3)C1)C2	1.19	-6.5	34.6*	1.47	1
Cc1cccc2c(SCC(=O)NCC3CCCO3)nc(-c3ccc(F)cc3)nc12 (stereo not given)	0.379	4.8	12.1	-0.707	1.2
COc1ccc(NC(=O)COC(=O)c2cnccn2)cc1Cl	-0.0125	-2.4	5.0	-0.013	0.9
Cc1nn(-c2ccccc2)c(C)c1C(=O)OCC(=O)c1c(N)n(CC(C)C)c(=O)n(C)c1=O	-0.0069	-3.8	8.4	-3.84*	1.5
O=C(CCC1N=C2c3ccccc3N=C(SCc3ccccc3Cl)N2C1=O)NCc1ccco1 (stereo not given)	0.983	-0.9	36.8*	-4.19*	1.1
CCC1(CC)Cc2ccccc2-c2nc(NCCO)[nH]c(=O)c21	-2.74*	/	/	-0.439	/
Clc1ccc(C(c2nnnn2C2CCCCC2)N(Cc2cccnc2)Cc2ccco2)cc1 (stereo not given)	1.9	/	/	-3.85*	/
CCOC(=O)N=S(=O)(Oc1ccc([N+](=O)[O-])cc1)c1ccc(Cl)cc1 (stereo not given)	0.387	/	/	-4.18*	/
SMILES	DAT uptake mod	PostGolgi yeast	PostGolgi ctrl	Cav32 inh	PLAP act
Nc1nc(Br)c2c(F)cccc2c1-c1ccc(F)cc1	-0.74	13.5	25.8	-1.38	1
CN(C(=O)c1ccc2c(=O)n3c(nc2c1)CCCCC3)c1ccccc1	-0.56	12.4	10.6	0.576	/
COc1ccc(OC)c(NC(=O)C23CC4CC(C2)CC(n2cnc(Br)n2)(C4)C3)c1	1.94	0.5	1.0	0.666	1.6
O=C(c1ccc(OCC2CCCO2)cc1)N1CCN(c2ccccc2)CC1 (stereo not given)	0.525	-11.0	8.0	0.209	1.8
COc1ccccc1N1CCN(C(=O)Nc2cccc(C)c2)CC1	0.0219	-3.5	11.4	0.451	1.1
CCCOc1ccc(C(=O)CCC(=O)OCC(=O)Nc2cc(C)on2)cc1	-0.696	22.2	-5.1	0.627	0.9
CC(=O)c1c(C)[nH]c(C(=O)COc2ccc(C#N)cc2)c1C	-0.29	3.3	32.0*	0.151	1.2
O=C(Nc1ccc(S(=O)(=O)N2CCc3ccccc32)cc1)c1ccc2c(c1)OCO2	0.878	-8.7	36.7*	-2.33	0.7
COc1ccc(N2CCN(C(CNS(=O)(=O)c3cc(F)ccc3F)c3cccnc3)CC2)cc1 (stereo not given)	/	-0.7	-2.2	/	1.3
